Screens (PubChem BioAssay)
FAK inh – FAK (human) kinase inhibition | biochemical FAK kinase activity assay | Q05397 | inhibition, %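 (tested at 7 µM)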 | hit rate 0.84% among 97,000 | AID 727
PLK1 kinase inh – inhibitors of human PLK1 kinase | P53350 | recombinant PLK1 kinase, TR-FRET peptide phosphorylation | inhibition, % at 10 µM | hit rate 0.53% among 97,000;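 active = inhibition of 50% or more in the single-concentration screen; inactive = inhibition below 50%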
Target sequence (P53350 whole entry, looked up): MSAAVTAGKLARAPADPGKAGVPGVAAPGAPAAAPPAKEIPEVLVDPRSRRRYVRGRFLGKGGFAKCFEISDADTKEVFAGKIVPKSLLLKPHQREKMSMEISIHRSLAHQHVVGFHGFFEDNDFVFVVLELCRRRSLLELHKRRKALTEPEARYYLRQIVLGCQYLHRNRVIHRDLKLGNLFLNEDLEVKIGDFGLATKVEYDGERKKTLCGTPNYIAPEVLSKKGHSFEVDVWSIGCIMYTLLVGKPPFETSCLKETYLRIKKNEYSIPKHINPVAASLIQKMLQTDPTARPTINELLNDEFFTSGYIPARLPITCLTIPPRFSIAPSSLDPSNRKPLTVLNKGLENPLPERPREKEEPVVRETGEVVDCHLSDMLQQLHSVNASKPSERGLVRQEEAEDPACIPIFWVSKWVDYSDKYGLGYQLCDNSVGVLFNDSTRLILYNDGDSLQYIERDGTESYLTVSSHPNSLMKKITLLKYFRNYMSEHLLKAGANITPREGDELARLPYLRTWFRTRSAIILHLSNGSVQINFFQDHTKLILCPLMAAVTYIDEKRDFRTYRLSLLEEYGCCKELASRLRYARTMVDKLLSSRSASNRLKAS
PLK1 PBD inh – inhibitors of human Plk1 polo box domain binding; Plk1 PBD phosphopeptide binding, fluorescence polarization; hit rate 0.13% among 97,000; AID 693; inhibition, %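 (tested at about 20 µM)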; in the data active = inhibition above about 34%, passing the limit was not always enough
Smad3 FoxH1 inh – blocks human Smad3 binding to FoxH1 peptide; hit rate 0.29% among 88,000; TR-FRET Smad3/Dy647-FoxH1 peptide binding, europium anti-His; P84022; inhibition, % at 25 µM; AID 630;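 active = compounds that reduce the energy-transfer binding signal between the protein and its labelled peptide by more than half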
EphB4 antag – blocks human EphB4 binding to ephrin-B2 | EphB4 LBD / TNYL-RAW-Alexa532 peptide, fluorescence polarization | inhibition, % at 7 µM | hit rate 0.15% among 97,000;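 active = inhibition above the screen-wide mean inhibition plus 3 SD, cut at about 15% in these data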
FAK inh conf – FAK (human) inhibition confirmed; shares compounds with FAK inh; FAK kinase biochemical inhibition assay; inhibition, % at 7 µM; hit rate 28% among 750
A number is an active result; 0 = inactive; - = no result shown. A selection: hits, their analogues and other compounds. The true share with any hit is near 1.6%. Rule as the data show it, unless noted: active = inhibition above about 19%; inactive = the rest.

SMILES	FAK inh	PLK1 kinase inh	PLK1 PBD inh	Smad3 FoxH1 inh	EphB4 antag	FAK inh conf
CNC(=O)C1CC(=O)N(CCCc2ccccc2)C(=Nc2ccccc2)S1 (stereo not drawn)	0	0	0	0	0	-
CCOC(=O)c1cnc2ccc(C)cc2c1Sc1ccccc1	22.1	0	0	-	0	0
CC(C)(C)N1C(=O)Cc2c1nc(N)c1c(N)nc(N3CCCCC3CO)c(C#N)c21 (stereo not drawn)	55.9	0	0	0	0	0
Cn1c2ccccc2c(=O)n2c(=O)c3ccccc3cc12	31.1	0	0	0	0	47.1
COc1ccc(CN(C(=O)CSc2nnc(-c3c[nH]c4ccccc34)o2)c2ccc(F)cc2)cc1OC	0	0	0	0	0	-
COC(=O)c1ccccc1NC(=O)CSc1nc(NC(=O)c2ccccc2)c2c(C)c(C)oc2n1	0	0	0	0	0	-
COc1ccccc1NC(=O)Cn1nnc(-c2ccccc2NC(=O)c2cccs2)n1	20.9	0	0	0	0	0
CCCSC1=N/C(=C\C=C\c2ccco2)C(=O)S1	24.5	0	0	0	0	0
CCOC(=O)c1ccc(NC(=O)CSc2nc(NC(=O)c3ccccc3)c3c(C)c(C)oc3n2)cc1	27.2	0	0	0	0	0
CSc1nc(N(C)CCO)c2sc3nc(-c4ccco4)c4c(c3c2n1)CCC4	35.8	0	0	-	0	0
CC(C)Cc1nc2n[nH]c(N)c2c2c1CCC2	19.0	50.4	0	0	0	0
CCN(CC)CCn1c2ccccc2c2cnc(N)c(C#N)c21	39.9	52.0	0	0	0	0
Cc1ccc(C(=O)COC(=O)c2ccc3c(c2)C(=O)N(c2cccc4ncccc24)C3=O)cc1C	38.9	0	0	-	0	22.6
CN(CCO)c1nc(N)c2c(N)nc3c(c2c1C#N)CC(=O)N3C1CCCC1	35.2	0	0	0	0	0
O=C(CSc1nc(-c2ccccc2)c(-c2ccccc2)[nH]1)NCc1ccco1	0	0	0	0	0	-
COCCNC(=O)c1ccc2c(=O)n(Cc3ccco3)c(SCC(=O)NC3CCCCC3)nc2c1	32.7	0	0	0	0	0
C/C(O)=c1/ccc2cccc3nc(C)nc1c23	24.1	0	0	0	0	0
COCCN(Cc1ccccc1)P(=O)(O)c1ccccc1OCC(=O)O	62.1	0	0	0	0	51.6
N/C(=N\S(=O)(=O)c1cccs1)c1ccccc1	0	0	0	0	0	-
O=C(CSc1nc2ccccc2c(=O)n1Cc1ccco1)N1CCCCCC1	36.0	0	0	0	0	0
Cc1ccc(/C=N\Nc2nc3ccc(Cl)cc3[nH]2)o1	21.4	0	0	-	0	0
C=CCn1c(NC(=O)c2ccccc2Cl)c(C#N)c2nc3ccccc3nc21	20.0	0	0	0	0	0
Cc1ccc(Cl)cc1NC1=C/C(=N\S(=O)(=O)c2cccs2)c2ccccc2C1=O	31.8	0	0	-	0	22.9
CC(C)(C(=O)c1ccccc1)/[N+]([O-])=C/c1ccccc1F	0	0	0	-	0	-
NC(=O)c1c(NC(=O)c2ccco2)sc2c1CCC2	20.1	0	0	0	0	0
SMILES	FAK inh	PLK1 kinase inh	PLK1 PBD inh	Smad3 FoxH1 inh	EphB4 antag	FAK inh conf
COc1ccc2c(c1)nc(SCC(=O)c1cccs1)n2C	0	0	0	-	0	-
Nc1ccc(-c2nc3c(Cl)cc(N)cc3[nH]2)cc1	25.5	0	0	0	0	0
Cc1ccccc1N(C(=O)Cn1nnc(-c2cccs2)n1)C(C(=O)NCCC(C)C)c1ccco1 (stereo not drawn)	0	0	0	0	0	-
O=C(Cn1nnc(-c2ccccc2NC(=O)c2cccs2)n1)Nc1ccccc1	0	0	0	0	0	-
CCCCn1c(NC(C)=O)c(C#N)c2nc3ccccc3nc21	0	0	0	0	0	-
O=C(/C=C/c1ccccc1Cl)NCCN1CCOCC1	0	0	0	-	0	-
Cc1cc(/C=N/NC(=O)c2cccc([N+](=O)[O-])c2)c(C)n1-c1ccc(Cl)cc1Cl	19.9	0	0	-	0	0
COc1ccc(-n2cnnc2SCC(=O)Nc2cc(C(C)(C)C)nn2-c2ccccc2)cc1	23.4	0	0	0	0	0
COc1ccccc1NC(=O)Cn1nnc(-c2ccccc2NC(=O)c2ccco2)n1	26.8	0	0	0	0	0
CC(=O)CSc1nc(C(F)(F)F)cc(=O)n1-c1ccccc1	56.2	0	0	-	0	0
N#Cc1c(N2CCCCC2)nc(N)c2c(N)nc3c(c12)CC(c1ccccc1)O3 (stereo not drawn)	0	0	0	0	0	-
CCOC(=O)c1cccc(NS(=O)(=O)c2ccc(NC(C)=O)cc2)c1	0	0	0	0	0	-
COc1ccc(-n2nnnc2SCC(=O)Nc2nc3c(s2)CCCC3)cc1	23.8	0	0	0	0	0
CCOC(=O)c1cnc2ccc(C)cc2c1Sc1ccc(F)cc1	0	0	0	-	0	-
CCCCc1nc2n[nH]c(N)c2c2c1CCC2	19.9	0	0	0	0	0
CC1(C)CCCN(C(=O)c2coc(=O)c(Br)c2)C1	45.6	0	0	60.5	0	67.7
COc1cc(C(C#N)N2CCOCC2)ccc1O (stereo not drawn)	0	0	0	0	0	-
CCOC(=O)c1oc2cccc(O)c2c1C	0	0	0	0	0	-
Nc1ncnc2c1ncn2CCCCC(=O)O	-	-	-	0	-	-
CCOC(=O)c1cccc(NS(=O)(=O)c2c(C)[nH]c(=O)[nH]c2=O)c1	21.3	0	0	0	0	0
CCOC(=O)Cn1c2ccccc2c2nc3ccccc3nc21	0	0	0	0	0	-
CSc1ncnc2c1ncn2[C@H]1O[C@@H](CO)[C@H](O)O[C@@H]1O	-	-	-	0	-	-
CNC(=S)NNC(=O)Cc1ccc(OC)c(OC)c1	0	0	0	-	0	-
O=C(N/N=C1/C(=O)c2cccc3cccc1c23)c1ccc(Cl)cc1	92.2	0	0	-	24.9	87.0
COc1ccc(NC(=O)Cn2nnc(-c3ccccc3NC(=O)c3ccco3)n2)cc1	0	0	0	0	0	-
SMILES	FAK inh	PLK1 kinase inh	PLK1 PBD inh	Smad3 FoxH1 inh	EphB4 antag	FAK inh conf
CCOC(=O)c1cnc2ccc(OCC)cc2c1N1CCN(c2ccccc2)CC1	0	0	0	0	0	-
CC1(C)[C@@H]2CC[C@@]1(CC(=O)O)[C@@H](Cl)C2	-	-	-	0	-	-
O=C(O)c1ccc(/C=N/N=C2c3ccccc3-c3ccccc32)cc1	-	-	-	0	-	-
Nc1ccc2nc(-c3ccc(N)c(Cl)c3)[nH]c2c1	0	0	0	0	0	-
CCC(=O)Nc1sc2c(c1C(N)=O)CCC2	21.4	0	0	0	0	0
C/C(Nc1ccc(Cl)cc1)=C(/C#N)C(N)=O	0	0	0	0	0	-
CCN(CC)c1nc(N)c2c(N)nc3c(c2c1C#N)CC(c1ccccc1)O3 (stereo not drawn)	0	0	0	0	0	-
CCOC(=O)c1cnc2ccc(C)cc2c1Nc1ccc(N2CCOCC2)cc1	51.4	0	0	-	0	22.2
CCOC(=O)CCCNC(=O)COC(=O)c1ccc(O)cc1	0	0	0	-	0	-
N#Cc1nc(-c2cccs2)oc1NCc1ccccc1	22.3	0	0	0	0	0
